These results are taken from PubChem BioAssay (NCATS).

The target of assay [1] is Peroxisome proliferator-activated receptor delta (Homo sapiens) (UniProt Q03181). The experiment in a line: qHTS assay for small molecule agonists of peroxisome proliferator-activated receptor delta signaling (AID 588534).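 Note: 0% = DMSO basal wells and 100% = positive control agonist at 10 µM.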 The method in brief: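 Reporter cells were plated and held 5 hrs at 37 C before compounds were added. After 18 hrs at 37 C, CCF4 dye was loaded for 2 hrs at RT and fluorescence measured.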
Sequence of Peroxisome proliferator-activated receptor delta (Homo sapiens) (Q03181 whole entry, looked up): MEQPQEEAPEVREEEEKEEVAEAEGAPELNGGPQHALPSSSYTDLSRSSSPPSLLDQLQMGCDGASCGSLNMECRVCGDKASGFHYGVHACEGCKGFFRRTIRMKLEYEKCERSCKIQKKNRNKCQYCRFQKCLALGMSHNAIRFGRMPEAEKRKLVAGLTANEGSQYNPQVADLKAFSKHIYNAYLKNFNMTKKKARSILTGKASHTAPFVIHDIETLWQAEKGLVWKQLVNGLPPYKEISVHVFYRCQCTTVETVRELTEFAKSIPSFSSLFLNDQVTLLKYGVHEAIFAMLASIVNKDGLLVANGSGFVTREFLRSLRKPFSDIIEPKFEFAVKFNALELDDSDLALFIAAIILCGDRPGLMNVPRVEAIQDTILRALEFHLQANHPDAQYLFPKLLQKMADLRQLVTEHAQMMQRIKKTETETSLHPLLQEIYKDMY
(In general: qHTS replaces the single test concentration by a dilution series.)

The target in assay [2] is Glucocorticoid receptor (Homo sapiens) (UniProt P04150). The experiment in a line: qHTS assay for small molecule agonists of glucocorticoid receptor signaling (AID 588532; active = well fitted curve in the direction sought with a large enough effect in the signal ratio, with a control signal flat; the % refers to the signal ratio;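 note: 100% = dexamethasone at 0.1 µM and 0% = DMSO only wells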). The following applies: HeLa MMTV-bla, beta-lactamase ratio, agonist, 18 h; activation: stronger effect = higher value, percent of dexamethasone control, DMSO zero. The essentials: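 Quantitative HTS using CellSensor MMTV-bla HeLa cells in charcoal/dextran-treated serum; compounds tested up to 92 uM. After 18 h at 37 C, CCF4 dye reported reporter induction.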
Sequence of Glucocorticoid receptor (Homo sapiens) (P04150 whole entry, looked up): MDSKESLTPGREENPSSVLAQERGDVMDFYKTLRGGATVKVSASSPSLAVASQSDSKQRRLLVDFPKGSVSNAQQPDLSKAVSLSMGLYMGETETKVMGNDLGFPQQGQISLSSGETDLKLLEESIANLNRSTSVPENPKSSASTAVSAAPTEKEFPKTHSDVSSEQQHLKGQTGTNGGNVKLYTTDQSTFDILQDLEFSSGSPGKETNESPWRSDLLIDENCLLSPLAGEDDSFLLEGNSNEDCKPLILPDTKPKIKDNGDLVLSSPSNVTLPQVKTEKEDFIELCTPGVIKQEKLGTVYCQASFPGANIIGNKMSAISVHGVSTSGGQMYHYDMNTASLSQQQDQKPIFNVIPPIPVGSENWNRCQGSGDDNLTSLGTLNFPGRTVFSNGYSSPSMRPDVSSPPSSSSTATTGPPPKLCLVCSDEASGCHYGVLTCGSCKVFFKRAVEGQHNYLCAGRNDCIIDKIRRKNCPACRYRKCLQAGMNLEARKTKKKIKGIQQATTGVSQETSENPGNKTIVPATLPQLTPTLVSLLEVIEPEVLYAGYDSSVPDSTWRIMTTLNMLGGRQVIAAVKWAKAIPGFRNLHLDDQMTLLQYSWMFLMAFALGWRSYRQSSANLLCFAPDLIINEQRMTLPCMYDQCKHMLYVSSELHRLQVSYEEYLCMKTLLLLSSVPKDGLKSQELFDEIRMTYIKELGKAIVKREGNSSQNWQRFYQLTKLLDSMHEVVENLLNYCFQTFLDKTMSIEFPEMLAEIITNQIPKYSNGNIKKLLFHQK

For assay [3] the target is unchanged. The experiment in a line: qHTS assay for small molecule antagonists of glucocorticoid receptor signaling (AID 588533; active = well fitted inhibition curve with a large enough effect in the signal ratio, with a control signal flat, not every such curve was filed as active; the % refers to the signal ratio;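 note: cells stimulated with 2 nM dexamethasone as agonist; % is set by controls: 0 for no effect and ±100 for the full control effect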). The method in brief: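 Antagonist-mode qHTS: compound titrations added to GRE-bla HeLa cells, then dexamethasone 2 nM final; 18 h, 37 C. CCF4 FRET fluorescence normalized to dexamethasone and DMSO; IC50 from Hill fit.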
Assay [4] deals with Peroxisome proliferator-activated receptor gamma (Homo sapiens) (UniProt P37231). The experiment in a line: qHTS assay for small molecule agonists of peroxisome proliferator-activated receptor gamma signaling (AID 588536; active = well fitted curve in the direction sought with a large enough effect in the signal ratio, with a control signal flat, not every such curve was filed as active; the % refers to the signal ratio;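 note: 0% = DMSO basal wells and 100% = rosiglitazone at 2 µM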). The method in brief:
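HEK293 UAS-bla reporter line, 1% charcoal/dextran FBS; titration, 16 h, 37 C; CCF4 loading 2 h RT; fluorescence 460/530 nm. Normalized to rosiglitazone 2 uM = 100%, DMSO = 0%.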

For assay [5] the target is unchanged. The experiment in a line: qHTS assay for small molecule antagonists of peroxisome proliferator-activated receptor gamma signaling (AID 588537; active = well fitted inhibition curve with a large enough effect in the signal ratio, with a control signal flat, not every such curve was filed as active; the % refers to the signal ratio;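 note: reporter cells co-stimulated with 50 nM rosiglitazone agonist during compound treatment; % of control where 0% means no effect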). The method in brief: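 Inhibitors of agonist-stimulated UAS-bla reporter activity were sought in HEK293 cells; rosiglitazone (50 nM) defined full signal and DMSO baseline. Curves fitted to Hill model gave IC50 and efficacy.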

Assay [6] addresses Vitamin D3 receptor (Homo sapiens) (UniProt P11473). The experiment in a line: qHTS assay for small molecule antagonists of vitamin D receptor signaling (AID 588541).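 Note: receptor activated by calcitriol during compound treatment; series mostly up to about 77 µM; % is set by controls: 0 for no effect and ±100 for the full control effect.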 The method in brief:
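Antagonist-mode beta-lactamase reporter assay: HEK293T VDR-UAS-bla cells were exposed to titrated compound alongside 1-alpha,25-dihydroxyvitamin D3 at 3 nM final for 16 h. Values were normalized to the 50 nM agonist control and DMSO basal, with IC50 and efficacy from Hill equation fits.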

For assay [7] the target is unchanged. The experiment in a line: qHTS assay for small molecule agonists of vitamin D receptor signaling (AID 588543).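 Note: 0% = DMSO basal and 100% = reference agonist control.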 The method in brief:
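qHTS in agonist mode: compound titrations stimulate a VDR-driven β-lactamase reporter in HEK293T cells over 16 h at 37 °C. Response normalized to 50 nM 1α,25-dihydroxyvitamin D3 = 100%, DMSO = 0%; Hill fitting gives EC50 and maximal response.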

For assay [8], the target named is Thyroid hormone receptor beta (Homo sapiens) (UniProt P10828). The experiment in a line: qHTS assay for small molecule agonists of thyroid hormone receptor beta signaling (AID 588545). The method in brief:
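In this cell-based screen, titrated compounds act on HEK 293 cells held in medium with 2% charcoal/dextran FBS, NEAA and pyruvate for 18 hrs at 37 C. Responses are expressed relative to T3 (10 nM) as 100% and basal DMSO as 0%.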

Assay [9] in a line: qHTS assay for small molecule antagonists of retinoid X receptor alpha signaling (AID 588546; active = well fitted inhibition curve with a large enough effect in the signal ratio, with a control signal flat, not every such curve was filed as active; the % refers to the signal ratio;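 note: cells stimulated with 9-cis-retinoic acid as agonist; % is set by controls: 0 for no effect and ±100 for the full control effect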). The following applies: HEK293T RXRa-UAS-bla, beta-lactamase ratio, antagonist mode; measured here: W530 green channel, cytotoxicity proxy. The essentials: (§1)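 Beta-lactamase reporter inhibition, read as CCF4 fluorescence ratio (ex 405, em 460/530 nm) after 2 h at RT. HEK293T UAS-bla cells, 2500/well, were stimulated with 9-cis-RA at 500 or 100 nM final alongside test compound for 18 h at 37 C.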

The target in assay [10] is Retinoic acid receptor RXR-alpha (Homo sapiens) (UniProt P19793). The assay is described as above. The following applies: HEK293T RXRa-UAS-bla, beta-lactamase ratio, antagonist mode. The method in brief: as §1
Sequence of Retinoic acid receptor RXR-alpha (Homo sapiens) (P19793 whole entry, looked up): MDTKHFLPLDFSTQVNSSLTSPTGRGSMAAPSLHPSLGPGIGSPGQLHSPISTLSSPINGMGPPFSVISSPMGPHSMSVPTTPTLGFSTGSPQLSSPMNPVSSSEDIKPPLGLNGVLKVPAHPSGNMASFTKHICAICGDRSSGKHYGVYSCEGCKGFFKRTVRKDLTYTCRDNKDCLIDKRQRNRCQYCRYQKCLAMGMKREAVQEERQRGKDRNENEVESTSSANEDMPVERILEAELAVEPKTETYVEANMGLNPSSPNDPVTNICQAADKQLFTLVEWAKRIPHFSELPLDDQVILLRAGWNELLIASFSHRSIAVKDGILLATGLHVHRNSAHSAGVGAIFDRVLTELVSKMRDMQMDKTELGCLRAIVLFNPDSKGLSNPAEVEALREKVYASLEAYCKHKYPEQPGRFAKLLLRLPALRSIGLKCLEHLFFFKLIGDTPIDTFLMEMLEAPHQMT
In assay [11] the target is Thyroid hormone receptor beta (Homo sapiens) (UniProt P10828). The experiment in a line: qHTS assay for small molecule antagonists of thyroid hormone receptor beta signaling (AID 588547; active = well fitted inhibition curve with a large enough effect in the signal ratio, with a control signal flat, not every such curve was filed as active; the % refers to the signal ratio;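 note: cells stimulated with 0.4 nM T3 agonist during compound exposure; series mostly up to about 77 µM; % is set by controls: 0 for no effect and ±100 for the full control effect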). The following applies: TR-UAS-bla HEK293, beta-lactamase ratio, antagonist mode, 18 h. The essentials:
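Inhibition of T3-driven (0.4nM final) beta-lactamase reporter activity was measured over 0.59 nM to 92 uM compound after 18 h at 37 C. The cells were GripTite HEK293 TR-UAS-bla in charcoal/dextran-stripped serum, with CCF4 ratio read-out and IC50 from Hill fits.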

Assay [12] is described as follows: qHTS assay for small molecule activators of the p53 signaling pathway (AID 651743; active = well fitted activation curve with a large enough effect in the signal ratio, not every such curve was filed as active; the % refers to the signal ratio; note: series mostly up to about 92 µM; % of control where 0% means no effect). As to conditions: HCT-116 p53RE-bla, beta-lactamase FRET ratio, 16 h; activation: stronger effect = higher value. The method in brief: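 Screen for p53 pathway agonists uses stably transfected p53RE-bla HCT-116 cells, 4,000 per well, treated 16 h at 37 C with compounds in DMSO.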
Assay [13] can be described thus: qHTS assay for small molecule activators of the nuclear factor-kappa B (NF-kB) signaling pathway (AID 651749; active = well fitted activation curve with a large enough effect in the signal ratio; the % refers to the signal ratio; note: series mostly up to about 77 µM; % of control where 0% means no effect). The following applies: NF-kB-bla ME-180 cells, beta-lactamase FRET ratio, 16 h; activation: stronger effect = higher value. The method in brief: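 Stably transfected ME-180 line; NF-kB response element upstream of beta-lactamase. Treatment: compound or DMSO, 16 hr. Detection: fluorescent FRET substrate.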

Assay [14] in a line: qHTS assay for environmental chemicals that activate the Aryl hydrocarbon Receptor (AhR) signaling pathway (AID 651777; active = well fitted curve in the direction sought with a large enough effect; an effect the other way counts as inactive or inconclusive; note: % of control where 0% means no effect; nearly all actives have a fitted effect of over 15% in size). As to conditions: 1A2-DRE human hepatoma cells, luciferase, 24 h; activation: stronger effect = higher value. The method in brief: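 1A2-DRE human hepatoma reporter line; 1,200 cells/well; cmpd or DMSO 24 h, 37 C/5% CO2; One-Glo 30 min RT; luciferase lum.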
In assay [15] the target is Peroxisome proliferator-activated receptor alpha (Homo sapiens) (UniProt Q07869). The experiment in a line: qHTS assay for small molecule agonists of the peroxisome proliferator-activated receptor alpha (PPARalpha) signaling pathway (AID 651778; active = well fitted curve in the direction sought with a large enough effect; an effect the other way counts as inactive or inconclusive; note: % of control where 0% means no effect). The following applies: PathHunter PPARalpha complementation, chemiluminescence, 6 h; max response: stronger effect = higher value. The method in brief: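 Chemiluminescence from complemented enzyme reported PPARalpha activation in cells after 6 hr of compound treatment at 37 C. The detection reagent was incubated for 60 min at room temperature, and compounds were scored as agonists.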
Sequence of Peroxisome proliferator-activated receptor alpha (Homo sapiens) (Q07869 whole entry, looked up): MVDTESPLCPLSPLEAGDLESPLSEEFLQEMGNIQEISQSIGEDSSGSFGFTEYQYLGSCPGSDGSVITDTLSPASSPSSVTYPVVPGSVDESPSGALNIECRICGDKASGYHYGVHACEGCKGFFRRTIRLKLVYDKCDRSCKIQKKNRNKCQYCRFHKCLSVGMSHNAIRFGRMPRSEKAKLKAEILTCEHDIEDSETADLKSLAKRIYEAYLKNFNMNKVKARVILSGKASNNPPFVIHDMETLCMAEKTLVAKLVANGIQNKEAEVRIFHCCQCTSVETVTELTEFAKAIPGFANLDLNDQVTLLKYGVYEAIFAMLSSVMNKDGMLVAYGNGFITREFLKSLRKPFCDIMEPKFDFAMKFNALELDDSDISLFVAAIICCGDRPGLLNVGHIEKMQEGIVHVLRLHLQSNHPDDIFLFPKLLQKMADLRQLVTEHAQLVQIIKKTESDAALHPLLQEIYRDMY

The nature of assay [16]: qHTS assay for small molecule agonists of the antioxidant response element (ARE) signaling pathway measured by Nrf2-dependant transcriptional activity (AID 720636; active = well fitted curve in the direction sought with a large enough effect in the repeat runs; an effect the other way counts as inactive or inconclusive;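 note: HepG2 cells with an ARE-driven luciferase reporter; % of control where 0% means no effect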). The essentials:
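Cells: ARE-luc HepG2 with Nrf2-responsive luciferase. Medium contained 1% dialyzed FBS. Compound exposure lasted 16 hr at 37 C and 5% CO2, followed by ONE-Glo luciferase detection.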

A short description of assay [17]: qHTS assay for small molecule agonists of the antioxidant response element (ARE) signaling pathway measured by Nrf2-dependant transcriptional activity - cell viability counter screen (AID 720653; active = well fitted curve in the direction sought with a large enough effect in the repeat runs; an effect the other way counts as inactive or inconclusive; note: % is set by controls: 0 for no effect and ±100 for the full control effect). As to conditions: ARE-bla HepG2 viability, CellTiter-Glo ATP luminescence, 16 h; max response: stronger effect = lower value. The method in brief:
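Cytotoxicity counter screen: intracellular ATP quantified by CellTiter-Glo luminescence in the same ARE-bla HepG2 plates, after 16 h compound exposure and a 2 h beta-lactamase substrate step.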

The nature of assay [18]: qHTS assay for cell viability of HEK293 cells (AID 743288; active = well fitted curve in the direction sought with a large enough effect; an effect the other way counts as inactive or inconclusive; note: % is set by controls: 0 for no effect and ±100 for the full control effect; nearly all actives have a fitted effect of over 50% in size). The following applies: ATP luminescence (CellTiter-Glo), 18 h; max response: stronger effect = lower value. The essentials: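 The Tox21 protocol used parental HEK293 cells treated for 18 h at 37 C with compounds delivered by pintool; ATP-coupled luminescence after 30 min at room temperature gave viability.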
Assay [19] is described as follows: qHTS assay for cell viability of the p53RE-bla HCT-116 cell line (AID 743292; active = well fitted curve in the direction sought with a large enough effect; an effect the other way counts as inactive or inconclusive; note: % is set by controls: 0 for no effect and ±100 for the full control effect; nearly all actives have a fitted effect of over 55% in size). The method in brief:
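HCT-116 p53RE-bla cells seeded 4,000/well; 5 h at 37 C; compound (DMSO) added; 16 h at 37 C; CellTiter-Glo added, 30 min RT; luminescence read.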

Assay [20] concerns the target Nuclear receptor subfamily 1 group I member 2 (Rattus norvegicus) (UniProt Q9R1A7). The experiment in a line: qHTS assay for small molecule activators of the rat pregnane X receptor (rPXR) signaling pathway (AID 651751; call rule not given here; note: 0% is about no effect). The following applies: rPXR reporter cells, luciferase (One-Glo), 24 h.
A short description of assay [21]: qHTS assay for small molecule activators of the human pregnane X receptor (PXR) signaling pathway (AID 720659; call rule not given here; note: 0% is about no effect).
A short description of assay [22]: qHTS assay for small molecule antagonists of peroxisome proliferator-activated receptor delta signaling (AID 588535; active = well fitted inhibition curve with a large enough effect in the signal ratio, with a control signal flat, not every such curve was filed as active; the % refers to the signal ratio;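 for max response: cells co-treated with a PPAR-delta agonist as stimulator during compound exposure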). As to conditions: HEK293T PPARd-UAS-bla, beta-lactamase FRET ratio, 18 h; 460 nm channel. The method in brief: (§2)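 Cell-based beta-lactamase assay in antagonist mode: 4000 HEK293T PPAR-delta-UAS-bla cells per well, 5 hr preincubation then 18 hr compound incubation at 37 C. IC50 obtained by Hill equation fitting.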

Assay [23] deals with Peroxisome proliferator-activated receptor delta (Homo sapiens) (UniProt Q03181). The assay is described as above. The method in brief: as §2
The nature of assay [24]: qHTS assay for small molecule agonists of retinoid X receptor alpha signaling (AID 588544).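 For activation: 0% = DMSO basal wells and 100% = reference agonist.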 The following applies: HEK293T RXRa-UAS-bla, beta-lactamase reporter, 18 h; 530 nm emission.
For assay [25], the target named is Retinoic acid receptor RXR-alpha (Homo sapiens) (UniProt P19793). The description is as above.

Results filed as inconclusive are left out. The source made the active and inactive calls. Unless noted, calls come from the whole dose curve.

Sequence of Peroxisome proliferator-activated receptor gamma (Homo sapiens) (P37231 whole entry, looked up): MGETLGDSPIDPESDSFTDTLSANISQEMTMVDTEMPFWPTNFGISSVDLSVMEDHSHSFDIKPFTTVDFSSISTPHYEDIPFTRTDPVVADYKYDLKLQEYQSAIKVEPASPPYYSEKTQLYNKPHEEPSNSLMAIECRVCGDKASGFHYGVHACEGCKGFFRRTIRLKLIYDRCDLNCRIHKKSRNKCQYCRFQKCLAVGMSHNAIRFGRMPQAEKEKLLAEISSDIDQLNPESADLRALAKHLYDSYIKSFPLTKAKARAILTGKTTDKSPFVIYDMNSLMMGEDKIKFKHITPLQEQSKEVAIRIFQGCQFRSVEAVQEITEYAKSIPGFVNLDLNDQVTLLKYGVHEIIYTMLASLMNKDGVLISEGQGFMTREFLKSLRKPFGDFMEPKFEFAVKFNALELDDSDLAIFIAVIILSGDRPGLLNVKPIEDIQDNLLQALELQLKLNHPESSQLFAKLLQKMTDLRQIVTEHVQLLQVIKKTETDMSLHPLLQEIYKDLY
Sequence of Vitamin D3 receptor (Homo sapiens) (P11473 whole entry, looked up): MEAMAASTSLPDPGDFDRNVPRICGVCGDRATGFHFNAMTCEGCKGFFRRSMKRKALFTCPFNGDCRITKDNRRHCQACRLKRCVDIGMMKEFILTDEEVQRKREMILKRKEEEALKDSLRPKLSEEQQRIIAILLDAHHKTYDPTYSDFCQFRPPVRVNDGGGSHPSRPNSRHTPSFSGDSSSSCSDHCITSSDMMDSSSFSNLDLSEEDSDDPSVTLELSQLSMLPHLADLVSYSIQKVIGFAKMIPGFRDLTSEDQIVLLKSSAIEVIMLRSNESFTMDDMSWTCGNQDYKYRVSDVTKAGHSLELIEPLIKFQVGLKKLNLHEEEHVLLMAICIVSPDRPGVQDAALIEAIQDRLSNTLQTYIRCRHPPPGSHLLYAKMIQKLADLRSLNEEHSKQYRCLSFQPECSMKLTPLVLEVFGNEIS
Sequence of Thyroid hormone receptor beta (Homo sapiens) (P10828 whole entry, looked up): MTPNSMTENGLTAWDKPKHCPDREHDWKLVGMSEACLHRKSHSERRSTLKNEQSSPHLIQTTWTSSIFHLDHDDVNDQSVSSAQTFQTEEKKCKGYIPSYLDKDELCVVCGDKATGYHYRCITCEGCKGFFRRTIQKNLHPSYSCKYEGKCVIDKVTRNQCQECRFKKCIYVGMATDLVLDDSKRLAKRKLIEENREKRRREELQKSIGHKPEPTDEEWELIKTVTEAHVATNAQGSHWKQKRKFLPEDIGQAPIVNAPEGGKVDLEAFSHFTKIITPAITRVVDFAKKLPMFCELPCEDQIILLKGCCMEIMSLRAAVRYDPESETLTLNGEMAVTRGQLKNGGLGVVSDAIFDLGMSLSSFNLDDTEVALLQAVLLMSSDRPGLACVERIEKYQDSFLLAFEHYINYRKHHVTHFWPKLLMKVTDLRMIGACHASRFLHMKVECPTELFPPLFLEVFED
Sequence of Nuclear receptor subfamily 1 group I member 2 (Rattus norvegicus) (Q9R1A7 whole entry, looked up): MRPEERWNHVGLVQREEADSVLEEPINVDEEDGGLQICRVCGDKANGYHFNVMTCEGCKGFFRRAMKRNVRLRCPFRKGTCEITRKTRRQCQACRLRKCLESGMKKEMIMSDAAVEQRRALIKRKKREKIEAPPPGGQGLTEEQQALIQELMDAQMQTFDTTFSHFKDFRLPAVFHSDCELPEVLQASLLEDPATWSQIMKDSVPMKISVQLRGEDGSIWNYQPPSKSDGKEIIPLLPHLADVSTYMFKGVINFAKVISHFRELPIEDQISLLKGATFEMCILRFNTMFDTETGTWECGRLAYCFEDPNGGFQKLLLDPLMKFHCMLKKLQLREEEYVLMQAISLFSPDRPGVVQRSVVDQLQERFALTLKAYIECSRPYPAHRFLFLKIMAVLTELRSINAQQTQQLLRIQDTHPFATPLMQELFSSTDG

Consider `CCCCC/C=C\C/C=C\CCCCCCCC(=O)OC`, for which, in assay [1], the call was inactive.

As to `CC1(C)C(=O)N(Br)C(=O)N1Cl`, the compound was called inactive in assay [1].

Take `CCOP(=S)(OCC)OC(Cl)C(Cl)(Cl)Cl` (centres undefined): the activation was 11.6% (inactive) in [2], -0.781% (inactive) in assay [12], 0.0553% (inactive) in assay [13] and 0.044% (inactive) in assay [14]. The Potency entry in assay [3], in assay [4], in assay [5], in [6], in [8] and in [16] was “inactive” throughout. In addition, the Potency entry in assay [19] was “inactive”. Further, the compound was classed as inactive in [1], in [7] and in assay [21]. The max response in assay [9] was -12.5%; in assay [10] it was -15% (inactive); in assay [15], -1.33% (inactive); in assay [17], -3.95% (inactive); in assay [18] it was -12.8% (inactive); in assay [20], 0.487% (inactive). Besides, the activity change % (negative = inhibition) in assay [11] is 7.52% (inactive).

As to `CCCCOCCOCCOCCO`, the compound was called inactive in assay [1].

Consider `C=Cc1ccccn1`, for which, in assay [1], the compound was classed as inactive.

Take `O=C(O)c1ccc(O)cc1O`: the compound was classed as inactive in [1].

Take `O=C1CCC(C2CCCCC2)CC1`: the compound was classed as inactive in assay [1].

For `Cc1ccccc1C`, the call in assay [1] was inactive. The Potency entry in assay [5] was “inactive”.

Take `CCC(C)(CC)c1cc(NC(=O)c2c(OC)cccc2OC)on1`: the compound was classed as inactive in [1] and in [7]. Also, the max response was 7.62% in [22]; 12.1% in [24]; 5.81% in assay [9]; -17.5% (inactive) in [10]; -1.49% (inactive) in [15]; 10.3% (inactive) in [17]. The max response in assay [18] was -25.2% (inactive). Also, the Potency entry in assay [23], in assay [4], in [5], in assay [6], in assay [25] and in [8] was “inactive” each time. Moreover, the Potency entry in [16] and in assay [19] was “inactive” each time. The activity change % (negative = inhibition) in assay [11] is 0.364% (inactive). Moreover, the activation in assay [13] was -0.691% (inactive); in [14], 0.26% (inactive).
